SMILES strings stand for the structures. Where “and” joins values, the source holds several entries; their conditions need not be identical. Identical values can stand only once. Records with an inconclusive call do not appear. Calls of active or inactive are those of the source. Unless noted, calls follow the shape of the dose curve; as a rule, active = well fitted curve in the direction sought with a large enough effect; inconclusive = small, poorly fitted or top-dose-only effect, or another doubt; inactive = no such curve, though single readings can be large; an effect the other way counts as inactive or inconclusive.

Assay [1] can be described thus: Validation screen for small molecules that induce genotoxicity in human embryonic kidney (HEK293T) cells expressing luciferase-tagged ELG1 (AID 493106). Also: 0% is about no effect. In a few lines:
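In this validation screen, increased ELG1-luciferase signal flags compounds causing genetic stress. HEK293T reporter cells are treated 16 hr (37 °C, 5% CO2), developed with ONE-Glo for 30 min at room temperature, and imaged on a CCD-based reader.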

Assay [2] addresses ATPase family AAA domain-containing protein 5 (Homo sapiens) (UniProt Q96QE3). The experiment in a line: Validation screen for small molecules that inhibit ELG1-dependent DNA repair in human embryonic kidney (HEK293T) cells expressing luciferase-tagged ELG1 (AID 493107).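 Also: cells co-treated with the DNA-damaging agent 5-fluorouridine alongside compound; series mostly up to about 46 µM; % is scaled to controls: 0 for no effect and ±100 for the full control effect; inhibitors lower the ELG1-luciferase luminescence signal; nearly all actives have a fitted effect of over 70% in size.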 In a few lines: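 Compounds reducing 5-fluorouridine-driven ELG1-luciferase signal in HEK293T cells were scored; exposure lasted 16 hr at 37 °C with luminescence detected via ONE-Glo.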

Assay [3] concerns the target Thyrotropin-releasing hormone receptor (Homo sapiens) (UniProt P34981). The experiment in a line: qHTS for Small Molecule Agonists and Allosteric Enhancers of Human TRH Receptor: Validation Screen for Agonists (AID 493127;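 active = calcium activation more than 3 SD above the typical response in the agonist read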;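 also: intracellular calcium rise by fluo-8 fluorescence before TRH EC20 addition; 0% is about no effect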). To be noted: TRH receptor agonist cell assay; at 2 µM; stronger effect = higher value. In a few lines:
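Kinetic fluorescence assay of agonist-induced calcium release: overnight-plated TRHR cells, room-temperature fluo-8 loading, baseline then compound addition with per-second reads.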
In general terms: Quantitative high-throughput screening tests each substance at several concentrations.

The nature of assay [4]: Nrf2 qHTS screen for inhibitors: Validation (AID 493153; active = well fitted inhibition curve with a large enough effect in the main read-out, with a control signal flat, not every such curve was filed as active). To be noted: Potency: luciferase luminescence; viability change: measured here: cytotoxicity max response. In a few lines:
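In this counterscreened reporter format, each well gives two signals: CellTiter-Fluor fluorescence for cytotoxicity and ARE-luciferase luminescence for Nrf2 function. A549 ARE_Fluc cells in 5% FBS OPTI-MEM were exposed to compound titrations for 18-24 h.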

Assay [5] in a line: qHTS for Inhibitors of Cell Surface uPA Generation: Validation Assay (AID 493164).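 Also: RAW 264.7 macrophage cells exposed to compound for 18 h; 0% is about no effect.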 In a few lines: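 Compounds are titrated over seven points (2.45 nM–38.3 uM final) onto pre-plated RAW 264.7 cells and incubated for 18 h. Retained intracellular ATP, measured with ATP-Lite, indicates blocked lethal factor entry.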
Assay [6] has as its target Galactokinase (Homo sapiens) (UniProt P51570). The experiment in a line: qHTS Validation Assay for Inhibitors of Human Galactokinase (GALK) (AID 493189). Also: 0% is about no effect. In a few lines:
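Luminescence from leftover ATP (Kinase-Glo Plus, 10 min) served as read-out after a 1 h room-temperature reaction of 5 nM GALK, 100 uM galactose and 35 uM ATP at pH8.0.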

A short description of assay [7]: Validation screen for small molecules that induce DNA re-replication in SW480 colon adenocarcinoma cells (AID 504364). Also: 0% is about no effect. Summed up: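 Hoechst-stained SW480 nuclei, imaged at 405 nm excitation after 48 hr compound exposure, were counted for elevated DNA content as the re-replication signal.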
Assay [8] concerns the target Peptidyl-prolyl cis-trans isomerase NIMA-interacting 1 (Homo sapiens) (UniProt Q13526). The experiment in a line: qHTS Validation Assay to Find Inhibitors of Pin1 (AID 504536; active = well fitted inhibition curve with a large enough effect in the polarisation, with a control signal flat, not every such curve was filed as active; the % refers to the polarisation;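 also: 0% = full Pin1 enzyme wells and -100% = no-enzyme wells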). Summed up: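 Fluorescence polarization competition: compounds (titration) displace HiFluor-488-labeled Pin1-1b peptide from Pin1 (0.3 uM final) in pH 7.5 HEPES buffer with DTT, 10 min at room temperature; %Activity normalized to no-enzyme wells, curves fitted.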

Assay [9] addresses Phosphoglycerate kinase, glycosomal (Trypanosoma brucei brucei) (UniProt P07378). The experiment in a line: qHTS Validation Assay to Find Inhibitors of Phosphoglycerate Kinase (AID 504547).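 Also: control wells lack PGK and mark full inhibition.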 In a few lines: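 Compounds are pinned into the substrate/PGK mixture, and GAPDH (100nM final) is added to start the reaction by producing 1,3-BPG. After 60 minutes at room temperature, Kinase-Glo Plus is added and luminescence is measured 10 minutes later.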

Assay [10] addresses phosphoglycerate mutase (Leishmania major) (UniProt Q4Q090). The experiment in a line: qHTS Validation Assay to Find Inhibitors of Phosphoglycerate Mutase (AID 504548). Also: series mostly up to about 58 µM; % is scaled to controls: 0 for no effect and ±100 for the full control effect. Summed up: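 Lm PGAM at 1.25 nM final with substrate in 100 mM TEA pH 7.6, 5 mM MgCl2, 0.01% Tween-20; 45 min at room temperature. Kinase-GloPlus added, 10 min, end-point luminescence read.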

Thyrotropin-releasing hormone receptor (Homo sapiens), sequence (P34981 whole entry, looked up): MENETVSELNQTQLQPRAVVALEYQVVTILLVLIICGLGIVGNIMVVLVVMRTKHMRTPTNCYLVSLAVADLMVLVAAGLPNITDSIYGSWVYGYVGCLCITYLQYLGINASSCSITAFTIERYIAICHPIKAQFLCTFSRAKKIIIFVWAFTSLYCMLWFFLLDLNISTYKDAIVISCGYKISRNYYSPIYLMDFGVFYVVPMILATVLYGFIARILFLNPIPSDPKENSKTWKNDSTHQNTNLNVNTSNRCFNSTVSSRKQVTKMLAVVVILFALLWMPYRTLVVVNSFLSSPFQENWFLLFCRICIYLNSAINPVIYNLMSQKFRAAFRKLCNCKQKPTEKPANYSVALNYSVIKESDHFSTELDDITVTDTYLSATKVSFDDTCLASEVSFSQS
ATPase family AAA domain-containing protein 5 (Homo sapiens), sequence (Q96QE3 whole entry, looked up, the tested form may be a part): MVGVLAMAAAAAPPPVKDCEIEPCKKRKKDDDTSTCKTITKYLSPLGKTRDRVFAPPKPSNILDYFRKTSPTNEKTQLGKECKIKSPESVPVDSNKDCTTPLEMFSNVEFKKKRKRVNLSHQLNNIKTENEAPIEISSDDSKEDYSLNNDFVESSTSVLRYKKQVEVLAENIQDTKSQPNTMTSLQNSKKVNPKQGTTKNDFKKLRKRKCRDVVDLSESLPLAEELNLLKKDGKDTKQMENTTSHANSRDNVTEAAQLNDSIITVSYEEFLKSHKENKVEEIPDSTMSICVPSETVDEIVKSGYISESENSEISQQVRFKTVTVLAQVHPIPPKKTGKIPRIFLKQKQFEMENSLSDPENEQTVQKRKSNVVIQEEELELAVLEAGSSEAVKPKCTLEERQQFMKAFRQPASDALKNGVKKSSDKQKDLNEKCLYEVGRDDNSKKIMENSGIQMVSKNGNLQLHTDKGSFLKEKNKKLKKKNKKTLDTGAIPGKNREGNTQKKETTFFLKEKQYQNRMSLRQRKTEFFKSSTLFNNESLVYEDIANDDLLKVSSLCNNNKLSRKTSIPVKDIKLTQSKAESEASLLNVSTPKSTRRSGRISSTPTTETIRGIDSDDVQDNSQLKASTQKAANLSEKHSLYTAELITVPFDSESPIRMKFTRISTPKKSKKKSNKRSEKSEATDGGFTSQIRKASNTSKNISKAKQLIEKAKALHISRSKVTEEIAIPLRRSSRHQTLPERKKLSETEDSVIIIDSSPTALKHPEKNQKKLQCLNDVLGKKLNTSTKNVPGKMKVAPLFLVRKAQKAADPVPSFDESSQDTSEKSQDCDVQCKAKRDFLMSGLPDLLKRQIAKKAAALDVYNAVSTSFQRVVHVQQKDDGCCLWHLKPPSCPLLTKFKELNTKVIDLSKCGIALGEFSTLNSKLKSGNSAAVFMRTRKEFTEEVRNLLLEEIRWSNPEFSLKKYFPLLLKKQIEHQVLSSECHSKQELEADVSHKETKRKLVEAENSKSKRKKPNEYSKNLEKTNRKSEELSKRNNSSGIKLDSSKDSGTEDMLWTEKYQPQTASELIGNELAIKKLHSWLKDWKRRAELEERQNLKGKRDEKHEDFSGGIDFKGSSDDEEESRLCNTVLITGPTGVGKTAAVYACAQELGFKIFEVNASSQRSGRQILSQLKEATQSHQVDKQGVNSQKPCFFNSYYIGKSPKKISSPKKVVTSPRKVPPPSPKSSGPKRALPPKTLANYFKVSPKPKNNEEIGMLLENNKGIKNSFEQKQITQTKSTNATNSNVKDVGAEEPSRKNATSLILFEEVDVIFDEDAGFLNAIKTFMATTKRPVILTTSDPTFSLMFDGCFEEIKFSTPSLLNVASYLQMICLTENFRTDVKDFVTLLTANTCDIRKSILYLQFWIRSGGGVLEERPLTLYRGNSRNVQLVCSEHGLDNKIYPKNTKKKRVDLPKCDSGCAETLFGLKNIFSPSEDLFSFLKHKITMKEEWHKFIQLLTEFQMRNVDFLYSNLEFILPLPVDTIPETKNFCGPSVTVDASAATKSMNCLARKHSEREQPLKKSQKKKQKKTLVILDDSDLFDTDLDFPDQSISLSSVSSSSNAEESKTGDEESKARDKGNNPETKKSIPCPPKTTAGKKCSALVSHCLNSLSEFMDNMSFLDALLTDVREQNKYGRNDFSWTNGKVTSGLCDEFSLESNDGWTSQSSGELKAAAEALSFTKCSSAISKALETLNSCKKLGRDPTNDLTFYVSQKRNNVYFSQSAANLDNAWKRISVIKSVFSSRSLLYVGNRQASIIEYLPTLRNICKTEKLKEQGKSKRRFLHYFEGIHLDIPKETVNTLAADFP
Peptidyl-prolyl cis-trans isomerase NIMA-interacting 1 (Homo sapiens), sequence (Q13526 whole entry, looked up): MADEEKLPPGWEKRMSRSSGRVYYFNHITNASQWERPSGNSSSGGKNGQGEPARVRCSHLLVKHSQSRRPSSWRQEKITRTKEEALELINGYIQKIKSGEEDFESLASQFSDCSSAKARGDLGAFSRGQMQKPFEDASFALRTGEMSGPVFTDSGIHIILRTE
Galactokinase (Homo sapiens), sequence (P51570 whole entry, looked up): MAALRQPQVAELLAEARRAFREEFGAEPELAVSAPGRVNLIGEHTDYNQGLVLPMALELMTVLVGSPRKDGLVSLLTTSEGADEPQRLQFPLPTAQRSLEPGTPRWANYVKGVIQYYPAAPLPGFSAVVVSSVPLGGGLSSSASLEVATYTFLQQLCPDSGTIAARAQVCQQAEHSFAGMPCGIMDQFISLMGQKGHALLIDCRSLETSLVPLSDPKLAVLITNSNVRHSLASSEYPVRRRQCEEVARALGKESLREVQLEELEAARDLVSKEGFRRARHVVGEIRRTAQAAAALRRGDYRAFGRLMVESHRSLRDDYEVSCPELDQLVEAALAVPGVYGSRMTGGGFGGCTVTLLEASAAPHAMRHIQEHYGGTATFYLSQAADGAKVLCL
Phosphoglycerate kinase, glycosomal (Trypanosoma brucei brucei), sequence (P07378 whole entry, looked up): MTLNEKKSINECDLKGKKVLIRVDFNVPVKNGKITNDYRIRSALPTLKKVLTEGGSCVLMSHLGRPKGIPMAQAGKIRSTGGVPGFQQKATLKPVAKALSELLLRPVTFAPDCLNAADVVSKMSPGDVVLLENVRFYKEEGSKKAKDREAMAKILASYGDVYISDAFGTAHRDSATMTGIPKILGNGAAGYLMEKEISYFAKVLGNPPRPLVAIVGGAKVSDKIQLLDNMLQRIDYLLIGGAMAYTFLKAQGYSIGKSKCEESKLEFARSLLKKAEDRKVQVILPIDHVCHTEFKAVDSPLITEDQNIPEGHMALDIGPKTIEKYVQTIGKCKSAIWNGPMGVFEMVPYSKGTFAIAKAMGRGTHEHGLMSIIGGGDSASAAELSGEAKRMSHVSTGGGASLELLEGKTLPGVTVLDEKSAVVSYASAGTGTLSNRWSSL
phosphoglycerate mutase (Leishmania major), sequence (Q4Q090 1-553): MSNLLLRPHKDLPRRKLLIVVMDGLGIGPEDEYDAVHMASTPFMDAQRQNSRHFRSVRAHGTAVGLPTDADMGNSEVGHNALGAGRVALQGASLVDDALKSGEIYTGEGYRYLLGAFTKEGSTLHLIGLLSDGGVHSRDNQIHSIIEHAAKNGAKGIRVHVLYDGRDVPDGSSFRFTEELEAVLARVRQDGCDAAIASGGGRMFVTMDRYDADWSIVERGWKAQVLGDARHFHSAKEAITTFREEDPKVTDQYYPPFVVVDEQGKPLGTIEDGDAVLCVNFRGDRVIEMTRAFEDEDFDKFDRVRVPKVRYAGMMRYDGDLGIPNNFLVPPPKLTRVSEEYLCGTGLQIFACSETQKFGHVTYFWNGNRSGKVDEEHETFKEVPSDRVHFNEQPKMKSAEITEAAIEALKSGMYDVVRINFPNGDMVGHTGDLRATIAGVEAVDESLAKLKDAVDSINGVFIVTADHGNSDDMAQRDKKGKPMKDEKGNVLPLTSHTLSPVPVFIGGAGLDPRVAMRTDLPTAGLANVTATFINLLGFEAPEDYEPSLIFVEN

With `Cc1[nH]c(=O)c(C#N)cc1-c1ccncc1`, the Potency result in assay [1], in assay [2] and in assay [4] was “inactive” each time. Further, the activation in [3] was 0.562% (inactive). Also, in assay [4], the viability change was -4.04%. Moreover, the compound was classed as inactive in assay [5], in [6], in assay [7], in assay [8], in assay [9] and in assay [10].

As to `OC(CN1CCC(Cc2ccc(F)cc2)CC1)c1ccc(Cl)cc1` (centres undefined), the Potency result in [1], in [2] and in assay [4] was “inactive” in each case. In addition, in [3], the activation was -3.12% (inactive). For the same compound, the viability change in assay [4] is -17.6%. For the same compound, the outcome in assay [5], in assay [6], in assay [7], in assay [8] and in [9] was inactive.

In the case of `Clc1cccc(Cl)c1NC1=NCCN1`, the Potency entry in [1], in [2] and in assay [4] was “inactive” throughout. The viability change in assay [4] worked out at 0.846%. The outcome in assay [5], in assay [6], in [7], in [8], in assay [9] and in assay [10] was inactive.

Take `NC(N)=NC(=O)c1nc(Cl)c(N)nc1N`: the Potency result in assay [1], in assay [2] and in [4] was “inactive” throughout. For the same compound, the activation in assay [3] is 0.812% (inactive). In addition, the viability change in [4] is -5.66%. Also, the compound was called inactive in assay [5], in assay [6], in [7], in assay [8], in assay [9] and in [10].

Take `CC(C)(C)NCC(O)c1ccc(O)c(CO)c1` (centres undefined): the Potency result in [1], in assay [2] and in assay [4] was “inactive” in each case. Also, in assay [3], the activation is 0.188% (inactive) and 0.75% (inactive). The viability change in assay [4] is -3.99% and 2.04%. In addition, the outcome in [5], in assay [6], in [7], in assay [8], in assay [9] and in [10] was inactive.

On to `NS(=O)(=O)c1cc2c(cc1Cl)NC=NS2(=O)=O`, for which the Potency entry in assay [1], in [2] and in assay [4] was “inactive” in each case. In addition, the activation in assay [3] is 1.12% (inactive). Moreover, the viability change in assay [4] is -3.76%. For the same compound, the outcome in assay [5], in assay [6], in assay [7], in [8], in [9] and in [10] was inactive.

Take `Cc1cnc(NC(=O)C2=C(O)c3ccccc3S(=O)(=O)N2C)s1`: the Potency result in assay [1], in [2] and in assay [4] was “inactive” in each case. Further, in assay [3], the activation was 0.812% (inactive). The viability change in assay [4] was -10.1%. In addition, the compound was classed as inactive in assay [5], in assay [6], in [7], in assay [8], in [9] and in assay [10].

Turning to `CC(C)C[C@H](NC(=O)[C@@H](O)[C@H](N)Cc1ccccc1)C(=O)O`, the Potency result in assay [1] and in assay [2] was “inactive” each time. The activation in [3] was 0.938% (inactive). Further, the call in assay [6], in assay [7], in [8], in assay [9] and in assay [10] was inactive.

Consider `CC(C[N+](C)(C)C)OC(N)=O` (centres undefined), for which the Potency result in [1], in assay [2] and in assay [4] was “inactive” each time. Moreover, the activation in assay [3] was 0.562% (inactive). The viability change in assay [4] was -0.659%. Besides, the call in assay [5], in [6], in [7], in assay [8], in [9] and in [10] was inactive.

Turning to `CC(C)(Sc1ccc(CCN(CCCCC2CCCCC2)C(=O)NC2CCCCC2)cc1)C(=O)O`, the Potency result in assay [1] and in assay [2] was “inactive” throughout. Besides, the activation in assay [3] is 1.5% (inactive). In addition, the outcome in [5], in assay [6], in assay [7], in assay [9] and in assay [10] was inactive.

As for `CCN(CC)CCCC(C)Nc1ccnc2cc(Cl)ccc12` (centres undefined), the Potency result in assay [1], in assay [2] and in assay [4] was “inactive” in each case. The activation in [3] is 0.875% (inactive). In [4], the viability change is -17.9%. Also, the compound was classed as inactive in assay [5], in assay [7], in assay [8], in assay [9] and in [10].

On to `O=C1CCC(N2C(=O)c3ccccc3C2=O)C(=O)N1` (centres undefined), for which the Potency result in assay [1], in assay [2] and in assay [4] was “inactive” in each case. In addition, in [3], the activation is 0.188% (inactive). Besides, the viability change in assay [4] was -1.75%. The call in [5], in [6], in assay [7], in assay [8], in assay [9] and in assay [10] was inactive.

Regarding `N=c1nc(N2CCCCC2)cc(N)n1O`, the Potency result in [1], in [2] and in assay [4] was “inactive” each time. Further, the activation in assay [3] was 0% (inactive). The viability change in assay [4] was -11.3%. Further, the compound was classed as inactive in assay [5], in assay [6], in assay [7], in assay [8], in [9] and in assay [10].

The record behind these values is PubChem BioAssay (NCATS).
